According to ChEMBL document CHEMBL4808148, “HDAC6 screening dataset using tau-based substrate in an enzymatic assay yields selective inhibitors and activators” (2021):
Screen size: about 5,600 compounds; about 390 (7%) showed an effect of 50% or more. The sample holds strong results, similar compounds and a random draw of the others, so the mix is not that of the screen. Non-standard residues stand in square brackets, D forms with d. Residues, ends and D or L forms follow the SMILES beside them.

Molecular target: T1, Protein deacetylase HDAC6 (Homo sapiens) (UniProt Q9UBN7)
T1 sequence (whole entry): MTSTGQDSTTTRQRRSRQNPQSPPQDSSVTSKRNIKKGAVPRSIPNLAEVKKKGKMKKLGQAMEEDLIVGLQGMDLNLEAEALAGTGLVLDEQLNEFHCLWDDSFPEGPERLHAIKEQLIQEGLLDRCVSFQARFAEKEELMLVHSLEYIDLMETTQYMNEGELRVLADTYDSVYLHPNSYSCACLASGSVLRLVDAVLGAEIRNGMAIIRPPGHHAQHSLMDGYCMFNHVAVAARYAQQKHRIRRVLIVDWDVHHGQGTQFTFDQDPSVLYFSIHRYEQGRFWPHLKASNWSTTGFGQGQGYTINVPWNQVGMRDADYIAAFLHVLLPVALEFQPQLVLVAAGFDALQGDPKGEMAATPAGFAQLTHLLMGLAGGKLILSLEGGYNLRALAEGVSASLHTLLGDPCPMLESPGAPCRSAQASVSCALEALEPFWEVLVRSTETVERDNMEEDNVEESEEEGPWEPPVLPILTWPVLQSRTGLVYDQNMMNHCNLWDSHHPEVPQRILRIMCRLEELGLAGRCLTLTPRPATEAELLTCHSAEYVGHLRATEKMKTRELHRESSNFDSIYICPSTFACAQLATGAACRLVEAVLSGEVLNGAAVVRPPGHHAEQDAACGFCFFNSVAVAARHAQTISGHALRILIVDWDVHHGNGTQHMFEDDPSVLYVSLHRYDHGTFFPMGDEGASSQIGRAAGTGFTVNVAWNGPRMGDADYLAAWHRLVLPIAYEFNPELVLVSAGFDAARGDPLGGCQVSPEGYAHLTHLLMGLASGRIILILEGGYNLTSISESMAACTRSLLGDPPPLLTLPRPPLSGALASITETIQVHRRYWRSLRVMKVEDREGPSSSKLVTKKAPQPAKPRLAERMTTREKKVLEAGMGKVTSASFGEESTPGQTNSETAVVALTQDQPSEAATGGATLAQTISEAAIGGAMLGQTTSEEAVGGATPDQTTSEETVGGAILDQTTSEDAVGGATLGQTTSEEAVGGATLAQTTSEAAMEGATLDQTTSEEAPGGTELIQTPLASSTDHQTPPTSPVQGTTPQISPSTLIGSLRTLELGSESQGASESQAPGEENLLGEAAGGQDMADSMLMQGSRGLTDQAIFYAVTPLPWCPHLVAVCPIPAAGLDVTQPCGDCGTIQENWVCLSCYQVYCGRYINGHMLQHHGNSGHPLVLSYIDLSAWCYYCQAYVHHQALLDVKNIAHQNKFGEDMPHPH
Conditions: at 10 µM

Point of comparison: `Cc1c(C2CCN(CCc3ccccc3)CC2)noc1-c1ccc(Cl)cc1`, inhibition 5.51%. Against it:
- CCCCC/N=c1/ccn(Cc2ccccc2)c2ccccc12 — lower, -3.26%
- O=c1[nH]cnc2nc[nH]c12 — higher, 57.8%
- Cc1cccc(C)c1NC(=O)c1ccc(N)cc1 — higher, 7.12%
- C=C1C(=O)O[C@H]2[C@H]1CC/C(C)=C\CC[C@@]1(C)O[C@@H]21 — higher, 9.8%
- CC#CC(=O)N1CCC[C@H]1c1nc(-c2ccc(C(=O)Nc3ccccn3)cc2)c2c(N)nccn12 — higher, 10.6%
- O=C(NC1CCNCC1)c1n[nH]cc1NC(=O)c1c(Cl)cccc1Cl — higher, 42.4%
- CC1CCC(NC(=O)N(CCCl)N=O)CC1 (stereo not drawn) — higher, 48.2%
- Cc1cccc(Nc2nc(-c3ccncc3)cs2)c1 — higher, 91.1%
- Oc1ccc(Nc2nc(-c3ccc(Cl)cc3)cs2)cc1 — higher, 20.2%
- Cc1cccc(Nc2ccncc2S(=O)(=O)NC(=O)NC(C)C)c1 — lower, -9.9%
- O=C(O)CC(O)C(=O)O (stereo not drawn) — lower, 3.05%
- C[C@H]1[C@H](C)CC[C@]2(C(=O)O)CC[C@]3(C)C(=CC[C@@H]4[C@@]5(C)C[C@@H](O)[C@H](O)[C@@](C)(CO)[C@@H]5CC[C@]43C)[C@H]12 — lower, -0.26%
- O=C(NCc1ccccn1)Nc1nnc(-c2ccco2)o1 — lower, 1.12%
- CCCN(C/C=C/I)C1CCc2cccc(O)c2C1 (stereo not drawn) — higher, 14.4%
- CN(C)c1ccc(C(=C2C=CC(=[N+](C)C)C=C2)c2ccc(N(C)C)cc2)cc1 — higher, 79.1%
- C[C@H](Nc1cc(-c2cnn(C)c2)cc(Nc2cnccn2)n1)c1ccc(F)cc1 — lower, 3.96%
- O=C(O)C1=CCNCC1 — higher, 5.63%
- Cc1cc(C)c2nc(-c3ccccn3)cc(C(=O)Nc3ccc(S(=O)(=O)Nc4onc(C)c4C)cc3)c2c1 — lower, -6.66%
- Cc1ccccc1/N=N/c1ccc(/N=N/c2c(O)ccc3ccccc23)c(C)c1 — higher, 12%
- Cc1ccc(O)c(/N=N/c2ccccc2)n1 — higher, 102%
- C=CCN1CCN(c2nc3ccccc3nc2C#N)CC1 — higher, 32.5%
- CC(C)=CCC/C(C)=C/CC/C(C)=C/CC[C@]1(C)CCc2cc(O)cc(C)c2O1 — lower, -4.35%
- CN1CCN(CCc2ccc(Cl)c(Cl)c2)CC1 — lower, 0.9%
- NC(=O)c1sc(-c2ccsc2)cc1N — higher, 101%
- CCc1cc2c(cc1CC)CC(NC[C@H](O)c1ccc(O)c3[nH]c(=O)ccc13)C2 — higher, 15.6%
- COC(=O)N[C@H](C(=O)N1CCC[C@H]1C(=O)Nc1ccc([C@@H]2CC[C@@H](c3ccc(NC(=O)[C@@H]4CCCN4C(=O)[C@@H](NC(=O)OC)C(C)C)cc3)N2c2ccc(C(C)(C)C)cc2)cc1)C(C)C — higher, 18.8%
- CCOC(=O)C1=CCCC[C@H]1S(=O)(=O)Nc1ccc(F)cc1Cl — lower, -6.94%
- CC1=NN(c2ccc(C(=O)O)cc2)C(=O)/C1=C\c1ccc(-c2cc(C)c(C)cc2[N+](=O)[O-])o1 — lower, -7.66%
- NC(=O)N/N=C/c1ccc([N+](=O)[O-])o1 — lower, -5.79%
- CCOC(=O)c1ccc(N2NC(=O)/C(=C/c3ccc([N+](=O)[O-])o3)C2=O)cc1 — higher, 66.9%
- Cc1cccc(CCN2CCC(C(=O)c3ccc(NS(C)(=O)=O)cc3)CC2)n1 — higher, 25.6%
- C[C@]1(O)C[C@@H](c2nc(-c3ccc4ccc(-c5ccccc5)nc4c3)c3c(N)nccn32)C1 — higher, 29.4%
- Nc1ccc2ncnc(NCCc3ccc(Oc4ccccc4)cc3)c2c1 — higher, 58%
- Fc1ccc(CNc2ncnc3ccc(F)cc23)cc1 — lower, -3.85%
- COc1cc2ncnc(Nc3ccc(Oc4ccccc4)cc3)c2cc1OC — lower, 1.72%
- FC(F)(F)c1ccccc1-c1cc(C(F)(F)F)c2[nH]c(C3=NOC4(CCCCC4)C3)nc2c1 — lower, -8.26%
- C[C@]12CC[C@H](O)CC1=CC[C@@H]1[C@@H]2CC[C@]2(C)C(c3cccnc3)=CC[C@@H]12 — higher, 11.3%
- CC[S+]([O-])c1nc(-c2cccc(OCc3ccccc3)c2)cc(C(F)(F)F)n1 (stereo not drawn) — higher, 21.6%
- COc1ccc2cc(C(C)C(=O)Oc3ccc(C(N)=S)cc3)ccc2c1 (stereo not drawn) — higher, 29%
- Oc1cc(O)c2c(c1)O[C@H](c1ccc(O)c(O)c1)[C@H](O)[C@H]2c1c(O)cc(O)c2c1O[C@H](c1ccc(O)c(O)c1)[C@H](O)C2 — higher, 11%
- COc1ccccc1CC(=N)N1C[C@@H]2C(=O)CCC(c3ccccc3)(c3ccccc3)[C@@H]2C1 — higher, 5.85%
- Cc1cc(SCc2sc(-c3ccc(C(F)(F)F)cc3)nc2C)ccc1OCC(=O)O — higher, 46.6%
- Cc1nc(-c2ccc(OCC(C)C)c(C#N)c2)sc1C(=O)O — higher, 94.2%
- CCCCOCCOc1nc(-c2ccc(C(=O)O)c(F)c2)sc1C — lower, 3.39%
- CCCCCCCC(=O)N[C@H](CN1CCCC1)[C@H](O)c1ccc2c(c1)OCCO2 — higher, 6.2%
- CC(=O)NCC(=O)N[C@H](CCC(=O)O)C(=O)O (Ac-Gly-[dE]-OH) — lower, 1.3%
- O=C(O)c1ccc2nc(-c3cc(Cl)cc(Cl)c3)oc2c1 — higher, 76.5%
- CCN1CCCC1CNC(=O)c1cc(S(=O)(=O)CC)c(N)cc1OC (stereo not drawn) — lower, -7.98%
- C[C@@H]1C(=O)O[C@H]2[C@H](O)C34C5C[C@@H](C(C)(C)C)[C@]36[C@@H](OC(=O)[C@@H]6O)O[C@@]4(C(=O)O5)[C@@]12O (stereo partly drawn) — higher, 21%
- CC#CCOC(=O)c1c(C)nc2sc3c(c2c1N)CCC(O)C3 (stereo not drawn) — higher, 72.4%
- CN(NC(=O)CC(=O)NN(C)C(=S)c1ccccc1)C(=S)c1ccccc1 — lower, 1.95%
- CO[C@H]1CC[C@@H](C(=O)c2ccc3nc4c(cc3c2)CCCO4)CC1 — higher, 61%
- O=S(=O)(c1cccc2c(O)nccc12)N1CCCNCC1 — higher, 9.53%
- Cc1ccc(S(N)(=O)=O)cc1 — lower, -0.54%
- COc1ccc(/C=C/C(=O)O)cc1 — lower, -4.93%
- COc1cccc(NC(=O)/C=C/c2ccc(Cl)cc2)c1 — higher, 99.9%
- COc1cc(NC(=O)c2ccc(-c3ccc(Cl)cc3)o2)cc(OC)c1 — lower, 1.11%
- CCN(CC)CCOc1ccc(Nc2ncc3cc(-c4c(Cl)cccc4Cl)c(=O)n(C)c3n2)cc1 — higher, 12.6%
- Cc1cc(-c2ccc(/N=N/c3ccc4c(S(=O)(=O)O)cc(S(=O)(=O)O)c(N)c4c3O)c(C)c2)ccc1/N=N/c1ccc2c(S(=O)(=O)O)cc(S(=O)(=O)O)c(N)c2c1O — higher, 80.8%
- NC(=O)NC1NC(=O)NC1=O (stereo not drawn) — lower, 1.79%
- C[C@@H]1CCO[C@H]2Cn3cc(C(=O)NCc4ccc(F)cc4F)c(=O)c(O)c3C(=O)N12 — lower, -3.66%
- O=C1c2ccccc2C(Cc2ccncc2)(Cc2ccncc2)c2ccccc21 — lower, 3.99%
